# Screens deposited in PubChem by The Scripps Research Institute Molecular Screening Center.
# CHO-K1 Ca antag – M1 antagonist counterscreen hit in parental CHO-K1 cells | ATP-induced calcium, Fluo-8 fluorescence | inhibition, % at 3 µM | 360,000 compounds, 0.6% hits | AID 602250;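 active = inhibition above a per-plate cutoff, the plate's mean sample inhibition plus 3 SD, cut at about 24% in these data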
# M1 ag parental – nonselective activator or artifact in parental CHO-K1 cells; Fluo-8 calcium fluorescence; scaled to maximal ATP response, vehicle zero; activation, % at 3 µM; 360,000 compounds, 0.48% hits; in the data active = activation above about 15%;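 also: untransfected CHO-K1 host cells lacking M1 receptor as counterscreen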
# CHRM1 antagonist – human CHRM1 antagonism. AID 588852. 360,000 compounds, 1.3% hits. inhibition, % at 3 µM. CHO-K1 hM1, Fluo-8 calcium fluorescence, ACh EC80 antagonist. P11229;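 active = percent inhibition above its own plate's cutoff, namely the mean of that plate's compound wells plus 3 SD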;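 also: peak over basal fluorescence ratio during 140 s after agonist addition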
# Target sequence (P11229 whole entry, looked up): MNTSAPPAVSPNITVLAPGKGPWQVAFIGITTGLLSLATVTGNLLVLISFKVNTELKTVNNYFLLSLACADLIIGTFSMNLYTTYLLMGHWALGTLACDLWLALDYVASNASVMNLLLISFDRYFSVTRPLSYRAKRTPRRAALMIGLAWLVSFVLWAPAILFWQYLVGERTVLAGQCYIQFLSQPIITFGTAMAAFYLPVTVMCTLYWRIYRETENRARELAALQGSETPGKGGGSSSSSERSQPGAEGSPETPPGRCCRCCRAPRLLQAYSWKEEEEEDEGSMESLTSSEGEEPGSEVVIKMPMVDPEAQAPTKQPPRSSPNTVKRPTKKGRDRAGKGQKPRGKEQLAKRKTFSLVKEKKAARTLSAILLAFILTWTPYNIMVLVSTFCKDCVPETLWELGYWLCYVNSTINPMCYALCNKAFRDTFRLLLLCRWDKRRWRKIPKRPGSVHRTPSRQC
# CHO-K1 Ca PAM – counter-screen for M1 PAMs: effect in parental CHO-K1 cells; ATP EC20, Fluo-8 calcium fluorescence; 0% at ATP EC20, 100% at ATP max; activation, % at 3 µM; 360,000 compounds, 0.02% hits; AID 602247;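 active = activation above the run cutoff, the mean activation of all test compounds plus 3 SD, cut at about 40% in these data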;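 also: peak over basal fluorescence ratio in a 140 s read after ATP addition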
# M1 ag – activates human CHRM1 receptor | CHO-K1 hM1, Fluo-8 calcium fluorescence, agonist mode; 0% DMSO, 100% acetylcholine EC100 | activation, % at 3 µM | 360,000 compounds, 0.33% hits;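 active = activation above the run's mean compound activation plus 3 SD, cut at about 16% in these data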;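 also: peak over basal fluorescence ratio within a 140 s kinetic read after compound addition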
# M1 PAM – human CHRM1 positive allosteric modulation; P11229; CHO-K1 hM1, Fluo-8 calcium fluorescence, ACh EC20; 0% = ACh EC20, 100% = maximal ACh; activation, % at 3 µM; 360,000 compounds, 0.088% hits; in the data active = activation above about 19%, passing the limit was not always enough
# Hits are given with their value; – = inactive; · = no result given. A selection: hits, their analogues and other compounds. The true share with any hit is near 2.3%.
SMILES,CHO-K1 Ca antag,M1 ag parental,CHRM1 antagonist,CHO-K1 Ca PAM,M1 ag,M1 PAM
COc1cc(OC)c(OC)cc1CNCCSc1nnnn1C,–,19,–,–,–,–
COC(=O)c1[nH]c2cc(OC)ccc2c1NC(=O)CCN1CCN(c2ccccc2)CC1,–,–,–,–,–,–
COc1cccc(Nc2nc3cc(C)ccc3cc2C)c1,25.6,–,–,–,–,–
CSCCC(NC(=O)c1ccccc1Cl)C(=O)NCC1COc2ccccc2O1 (stereo not given),–,–,31.2,–,–,–
CCN(CC)c1ccc(/C=C(/C#N)c2nc3ccc(C)cc3[nH]2)c(OC(C)C)c1,50,39,52,–,31,–
Cc1cc(C)cc(NC(=O)CCn2ccnc2)c1,–,–,–,–,–,–
CCOC(=O)CCNC(=O)N1CCCC(N2CCN(c3ccc(OC)cc3)CC2)C1 (stereo not given),–,–,–,–,–,–
Cc1cccc(OC2(c3ccccc3)OC(=O)c3ccccc32)c1C (stereo not given),–,–,35.7,–,–,–
COc1ccccc1Cn1c(C)c(C(=O)NCc2ccc(C#N)cc2)sc1=O,–,28,32,–,16,–
Cc1ccc(Cl)cc1NC(=S)NCCCSC1CCCCC1,–,–,36.7,–,–,–
COc1cc(CN2C[C@@H](CO)O[C@@H](n3cnc4c(N(C)C)ncnc43)C2)cc(OC)c1OC,–,–,–,–,–,–
CCCc1nnc(NC(=O)CSc2nc3ccccc3[nH]2)s1,30,–,–,–,–,–
CCN(CC)C(=O)c1ccc(COc2ccc(Cl)c(C)c2)o1,–,–,32,–,–,–
CCN(CC(=O)Nc1ccccc1C(F)(F)F)CC(=O)c1[nH]c(C)c(C(C)=O)c1C,29.2,–,–,–,–,–
O=C(NCCCCO)c1c(-c2ccccc2)oc2c1C(OCCCCCO)CCC2 (stereo not given),–,–,·,–,·,·
CCc1cc(C(=O)NCC(c2ccco2)N2CCCCC2)sc1C (stereo not given),–,–,29,–,–,–
S=C(Nc1ccccc1)N1CCN(c2ccccc2)CC1,–,–,–,–,–,–
CC1CN(C(=O)CCC(=O)NCCCN2CCN(Cc3ccccc3)CC2)c2cc(Cl)ccc2O1 (stereo not given),–,–,–,–,–,–
COc1ccc(N(C)C(=O)C2CCCN2S(=O)(=O)c2cccc3nsnc23)cc1 (stereo not given),–,–,–,–,–,–
CCOC(=O)c1nnc(-c2cccs2)nc1NC(C)C,25,–,–,–,–,–
Cc1ccccc1C(=O)NC1CC2CCCC(C1)N2CC(C)C (stereo not given),–,–,66.4,–,–,–
O=C1c2cccc3c(O)ccc(c23)C(=O)N1Cc1ccccc1,60.3,149.2,69.9,–,262.3,–
COc1cc(/C=C2\SC(=S)N(Nc3ccccc3)C2=O)ccc1O,23.7,27.2,–,–,22.6,–
CC(=O)c1cn(CCOc2ccccc2C)c2ccccc12,–,–,33,–,–,–
O/N=C/c1cccc[n+]1CCCCCC[n+]1ccccc1/C=N/O,–,–,45.2,–,–,–
SMILES,CHO-K1 Ca antag,M1 ag parental,CHRM1 antagonist,CHO-K1 Ca PAM,M1 ag,M1 PAM
COc1cccc(CN(C)C(=O)c2cc(COc3c(F)cccc3F)on2)c1,–,–,–,–,–,–
Cc1ccc2ccccc2c1C(O)c1ncc(-c2ccc(F)cc2)[nH]1 (stereo not given),–,–,–,–,–,–
C=CCN1C=CC(=O)[C@@H](OC(=O)Nc2ccc(Br)cc2)[C@H]1c1ccccc1Br,–,–,–,–,–,–
CCOC(=O)C1=C(COC(=O)c2ccc(C)c(S(=O)(=O)N3CCOCC3)c2)NC(=O)NC1C (stereo not given),–,–,–,–,–,–
COc1ccc(S(=O)(=O)N2CCCCC2)cc1NC(=O)c1c(F)cccc1Cl,–,–,–,–,–,–
OC(c1ccc(Cl)cc1)c1ncc(-c2ccc(Oc3ccccc3)cc2)[nH]1 (stereo not given),–,–,–,–,–,–
COC(=O)[C@]1(CC(C)C)N[C@H](c2ccc(-c3ccc(C(C)=O)cc3)cc2)[C@@H]2C(=O)N(C)C(=O)[C@@H]21,–,–,–,–,–,29.5
COc1cccc(NC(=O)CN(C)C(=O)c2cccnc2Sc2ccc(C)c(C)c2)c1,–,–,–,–,–,–
Cc1cc(SCn2nnc3ccccc3c2=O)nc2ccccc12,–,–,–,–,–,–
